Laboratory results taken from the antibiotic and cytotoxicity screens of Wong et al. (2023).
Hit rate of the full screen: of about 39,000 compounds, about 1,500 (3.8%) were called active. The sample as a whole holds a higher share of actives than the screen did.

tested on: HSkMC (human skeletal muscle cells); test: cytotoxicity call (relative viability < 0.9); conditions: 10 µM

Compound | cytotoxicity call
CCS(=O)(=O)Nc1ccc2c(c1)C(=O)N(C)[C@@H]1CC[C@H](CC(=O)NCCCN3CCOCC3)O[C@@H]1CO2 | inactive
Cc1noc(C)c1NC(=O)Nc1ccc2c(c1)C(=O)N([C@H](C)CO)C[C@H](C)[C@H](CN(C)C(=O)Cc1ccccc1)OCCCC[C@@H](C)O2 | inactive
C[C@@H]1CN([C@H](C)CO)C(=O)Cc2cc(NC(=O)Nc3ccccc3)ccc2O[C@@H]1CN(C)Cc1ccc(C(F)(F)F)cc1 | active
CC(C)C[C@@H]1NC(=O)[C@@H](C(C)C)NC(=O)[C@@H]2CCCN2C(=O)[C@@H](CC(=O)O)NC(=O)[C@@H](Cc2c[nH]c3ccccc23)NC1=O | inactive
C[C@H]1CN([C@@H](C)CO)C(=O)Cc2cc(NC(=O)Cc3cn(C)c4ccccc34)ccc2O[C@H]1CN(C)Cc1ccc(C(=O)Nc2ccccc2N)cc1 | inactive
C[C@H](CO)N1C[C@H](C)[C@@H](CN(C)Cc2ccc(Cl)c(Cl)c2)Oc2ccc(NC(=O)CCC(F)(F)F)cc2CC1=O | inactive
Clc1ccc(/C=N/Cc2ccc(-c3cccs3)s2)cc1 | inactive
C[C@H](CO)N1C[C@H](C)[C@@H](CN(C)Cc2ccc(C(=O)O)cc2)OCCCC[C@H](C)Oc2ccc(NC(=O)C3CCCCC3)cc2C1=O | inactive
Cn1cnc(CCNC(=O)C[C@H]2CC[C@@H]3[C@H](COC[C@H](O)CN3C(=O)Nc3ccc(C(F)(F)F)cc3)O2)c1 | inactive
Cc1noc(C)c1NC(=O)Nc1ccc2c(c1)C(=O)N([C@@H](C)CO)C[C@H](C)[C@@H](CN(C)Cc1ccncc1)OCCCC[C@@H](C)O2 | inactive
C[C@H]1CN([C@@H](C)CO)C(=O)c2cccc(NS(C)(=O)=O)c2O[C@H]1CN(C)S(=O)(=O)c1ccc(F)cc1 | inactive
C[C@@H]1CCCCO[C@@H](CN(C)Cc2ccc(C(F)(F)F)cc2)[C@H](C)CN([C@H](C)CO)C(=O)c2cc(NC(=O)Nc3ccccc3)ccc2O1 | active
C[C@@H]1CN([C@H](C)CO)C(=O)Cc2cc(NC(=O)CCCN(C)C)ccc2O[C@H]1CN(C)Cc1ccc(Oc2ccccc2)cc1 | inactive
CC(C)NC(=O)Nc1ccc2c(c1)CC(=O)N([C@@H](C)CO)C[C@@H](C)[C@H](CN(C)Cc1ccc(Oc3ccccc3)cc1)O2 | inactive
Cn1c(CN)nc2ccccc2c1=O | inactive
C[C@@H]1CCCCO[C@@H](CN(C)C(=O)Nc2ccc(C(F)(F)F)cc2)[C@@H](C)CN([C@@H](C)CO)C(=O)c2cc(NC(=O)C3CCCCC3)ccc2O1 | inactive
Cc1ccc(S(=O)(=O)N(C)C[C@@H]2Oc3c(NC(=O)C4CCOCC4)cccc3C(=O)N([C@H](C)CO)C[C@H]2C)cc1 | inactive
C[C@@H]1CN([C@@H](C)CO)S(=O)(=O)c2ccc(C#CCC3CCCC3)cc2O[C@@H]1CN(C)C(=O)c1cnccn1 | inactive
O=C1OCc2cc(-n3cnnn3)ccc21 | inactive
Cc1ccc(S(=O)(=O)Nc2ccc3c(c2)C(=O)N([C@H](C)CO)C[C@@H](C)[C@H](CN(C)C(=O)Nc2ccc(F)cc2)OCCCC[C@@H](C)O3)cc1 | active
COc1ccc(S(=O)(=O)N(C)C[C@H]2Oc3c(NC(=O)Nc4c(C)noc4C)cccc3C(=O)N([C@@H](C)CO)C[C@@H]2C)cc1 | inactive
C[C@@H]1CN([C@H](C)CO)C(=O)Cc2cc(NS(=O)(=O)c3cccs3)ccc2O[C@@H]1CN(C)Cc1ccc(Cl)c(Cl)c1 | active

Compound | cytotoxicity call
C[C@@H]1CN([C@H](C)CO)C(=O)Cc2cc(NS(=O)(=O)c3cn(C)cn3)ccc2O[C@@H]1CN(C)C(=O)Nc1ccc(F)cc1 | inactive
COc1ccc(NC(=O)N(C)C[C@@H]2OCCCC[C@@H](C)Oc3ccc(NC(=O)Nc4ccc(F)cc4)cc3C(=O)N([C@H](C)CO)C[C@@H]2C)cc1 | inactive
C[C@@H]1CN([C@@H](C)CO)C(=O)c2cc(NC(=O)Nc3ccc(C(F)(F)F)cc3)ccc2O[C@@H]1CN(C)Cc1ccc(C(F)(F)F)cc1 | active
C[C@@H]1CCCCO[C@H](CN(C)S(=O)(=O)c2ccccc2)[C@H](C)CN([C@@H](C)CO)C(=O)c2cc(NC(=O)Nc3ccc(F)cc3)ccc2O1 | inactive
C=CCC[C@@H](Cc1ccc(F)cc1)C(=O)OC[C@@H]1CCCN1C(=O)[C@@H](CC=C)CC(=O)N(CCO)Cc1ccccc1 | inactive
C[C@@H]1CN([C@@H](C)CO)S(=O)(=O)c2ccc(-c3ccc(C(=O)N(C)C)cc3)cc2O[C@H]1CN(C)C(=O)Cc1ccccn1 | inactive
COCCNCc1ccc(-c2cc3nccc(Oc4ccc(NC(=O)C5(C(=O)Nc6ccc(F)cc6)CC5)cc4F)c3s2)nc1 | active
COC(=O)CN1C(=O)COc2ccc(C)cc21 | inactive
C=CCN1C(=O)[C@@]2(O[C@@H](CCO)[C@H]([Si](C)(C)c3ccc(OC)cc3)[C@H]2C)c2cc(N3C(=O)c4cccc5cccc3c45)ccc21 | active
C[C@@H](O)Cn1cnc2c1c(=O)n(C)c(=O)n2C | inactive
C[C@@H]1CN([C@@H](C)CO)C(=O)c2cc(NS(=O)(=O)c3ccc(Cl)cc3)ccc2O[C@@H]1CN(C)Cc1ccc(Cl)c(Cl)c1 | active
NC(=S)N/N=C/c1ccncc1 | inactive
C[C@@H]1CN([C@@H](C)CO)C(=O)Cc2cc(NC(=O)C3CCCCC3)ccc2O[C@@H]1CN(C)Cc1ccc(C(F)(F)F)cc1 | active
C[C@@H]1CN([C@H](C)CO)C(=O)Cc2cc(NC(=O)Nc3ccc(F)cc3)ccc2O[C@H]1CN(C)Cc1ccc(Oc2ccccc2)cc1 | active
CS(=O)(=O)Nc1ccc2c(c1)[C@@H]1C[C@H](CC(=O)NCc3ccc(-c4ccccc4)cc3)O[C@@H](CO)[C@@H]1O2 | inactive
Cc1cc(C)c(C)c(C(=O)O)c1C | inactive
C[C@@H]1CN([C@H](C)CO)C(=O)Cc2cc(NC(=O)C3CC3)ccc2O[C@@H]1CN(C)C(=O)Nc1ccc2c(c1)OCO2 | inactive
COC(=O)CNC(=O)c1ccccc1 | inactive
C[C@H](CO)N1C[C@H](C)[C@@H](CN(C)C(=O)Nc2cccc3ccccc23)Oc2c(NC(=O)Nc3ccccc3)cccc2C1=O | inactive
COc1ccc(S(=O)(=O)Nc2cccc3c2O[C@@H](CN(C)S(=O)(=O)c2ccccc2)[C@@H](C)CN([C@H](C)CO)C3=O)cc1 | inactive
C[C@H](CO)N1C[C@H](C)[C@@H](CN(C)C(=O)Nc2ccc(C(F)(F)F)cc2)Oc2ccc(NC(=O)Cc3cn(C)c4ccccc34)cc2C1=O | inactive
CCCCn1c(SCC(N)=O)nc2c1c(=O)n(C)c(=O)n2C | inactive
